# Test results published in PubChem BioAssay (NCI).
# This is part of a sample that, as a whole, favours compounds with a hit. Of some 83,000 tested, about 20% had one in any assay.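 Cell lines were cultured in 96-well plates, exposed to a single compound concentration, and assessed for percent growth 48 hours later.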 A number with no mark means an inactive call. Activity calls are given as the source filed them. Rule for the calls: active = growth percent below 10; inactive = the rest.
# Key:
# Test in all cases: NCI-60 one-dose screen, 48 h (100 = growth as untreated, 0 = no growth, -100 = all killed)
# Conditions in all cases: 10 µM unless noted
# HCT-15 colon = system: HCT-15 colon
# HT29 colon = system: HT29 colon
# SNB-75 CNS = system: SNB-75 CNS
# SNB-19 CNS = system: SNB-19 CNS
# U251 CNS = system: U251 CNS
# PC-3 prostate = system: PC-3 prostate
# SK-MEL-5 melanoma = system: SK-MEL-5 melanoma
# UACC-62 melanoma = system: UACC-62 melanoma
# SK-MEL-28 melanoma = system: SK-MEL-28 melanoma
SMILES,growth (HCT-15 colon),growth (HT29 colon),growth (SNB-75 CNS),growth (SNB-19 CNS),growth (U251 CNS),growth (PC-3 prostate),growth (SK-MEL-5 melanoma),growth (UACC-62 melanoma),growth (SK-MEL-28 melanoma)
CC(=O)Oc1ccccc1C(=O)/C=C/c1cccc([N+](=O)[O-])c1,54.9%,48.8%,60.2%,81.1%,54.3%,71.1%,89.3%,85.7%,95.6%
N#C/C(=C\c1ccc(-c2ccc(Br)cc2)o1)c1nc(-c2cccs2)cs1,98.8%,105%,97%,95.1%,99.3%,95.9%,99.6%,86.2%,99.1%
CC(=O)O[C@H]1CC[C@]2(C)[C@H]3C(=O)C=C4[C@@H]5C[C@](C)(C(=O)N6CCCNCC6)CC[C@]5(C)CC[C@@]4(C)[C@]3(C)CC[C@H]2C1(C)C,-96.5% (active),-63.5% (active),80.1%,9.77% (active),-94.5% (active),6.04% (active),90.2%,13.7%,-74.5% (active)
CC(C)/C=C/CC[C@](C)(O)[C@H]1CC[C@]2(C)[C@@H]1CC[C@@H]1[C@@]3(C)C/C(=C/c4cccc(C(F)(F)F)c4)C(=O)C(C)(C)[C@@H]3CC[C@]12C,90.6%,97.3%,62.8%,92.2%,92.6%,79.5%,97.6%,81.8%,105%
Cn1cc(-c2csc(-c3c[nH]c4ccccc34)n2)c2cccnc21,25.6%,10.2%,-5.48% (active),47.2%,27.2%,22.1%,11.1%,44.7%,53.9%
N#C/C(=C\c1ccc(-c2cccc(C(F)(F)F)c2)o1)c1nc(-c2ccco2)cs1,71.7%,99.8%,82.2%,93.8%,96.4%,90%,88.1%,78.1%,97.7%
CC(=O)c1c(C)[nH]c(-c2nc3ccc(N4CCN(C)CC4)cc3[nH]2)c1-c1ccc2c(c1)OCCO2,8.46% (active),14.2%,1.99% (active),51.3%,57.2%,45.8%,26.1%,20.9%,50.8%
Brc1cnc2[nH]cc(-c3nnc(-c4ccccc4)o3)c2c1,55%,74.8%,66.3%,79.5%,74.6%,77.9%,80.4%,66.9%,90.9%
Brc1ccc(Cn2nnnc2-c2ccn(-c3ccccc3)n2)cc1,83%,63.6%,90.1%,78.9%,75.7%,60.8%,74%,53%,95.3%
CC(=O)Cc1nsc(NC(=O)c2ccoc2COc2ccccc2)n1,105%,107%,99.4%,93.6%,96.5%,89.9%,101%,93%,103%
CC1(C)NC2=C(C(Nc3cccnc3)N1)C(c1ccc([N+](=O)[O-])cc1)C(C(=O)c1ccc(N=[N+]=[N-])cc1)O2 (configuration not stated),104%,113%,96.2%,98.7%,101%,98.9%,102%,97.1%,103%
COc1ccc(C2CC(=O)c3c(nc4ccc(Cl)cc4c3N)C2)cc1 (configuration not stated),92.5%,101%,95.7%,103%,106%,101%,98.3%,99.5%,98.4%
Nc1c(C(=O)Nc2cccc(Br)c2)sc2nc3c(cc12)C(=O)CCC3,33%,8.17% (active),-4.52% (active),32.7%,37.7%,14.3%,20.5%,35.3%,48.3%
Fc1cccc(-c2[nH]nc3nc(Nc4cccnc4)sc23)c1,37.1%,14.5%,47.5%,40.2%,38.6%,33.1%,33%,57.2%,68.6%
COC(=O)[C@]12CC[C@@H](C(=O)/C=C/c3cccnc3)[C@@H]1[C@H]1CC[C@@H]3[C@@]4(C)C/C(=C/c5cccnc5)C(=O)C(C)(C)[C@@H]4CC[C@@]3(C)[C@]1(C)CC2,-46.2% (active),-45.5% (active),-98.7% (active),-87.6% (active),-87.9% (active),-14.1% (active),-98.9% (active),-67.9% (active),-96.3% (active)
O=C(O)/C(=C/c1ccc(O)cc1)c1ccccc1,104%,104%,88.4%,99.7%,93.7%,90.4%,95.5%,107%,102%
NC1=NN=C2N(N)C(=O)c3cnn(-c4ccccc4)c3N2c2nc(-c3ccccc3)cc(-c3ccccc3)c21,99.8%,102%,86.2%,93.5%,96.3%,90.5%,94%,82.9%,118%
Cc1cc(C)n(Cc2cc(C(C)(C)C)cc(C(C)(C)C)c2)c(=O)c1C#N,86.8%,99.4%,96.1%,95.8%,97.9%,79%,90.7%,72.8%,102%
CCC(=O)c1c(C)[nH]c(C)c1C,10.6%,36.9%,109%,94%,82.5%,79.9%,88.9%,95.7%,134%
CCc1ccc(-c2ccc(Nc3ccccc3)nn2)cc1S(N)(=O)=O,65.3%,68%,123%,105%,80.8%,60.6%,79.8%,81.1%,87.7%
O=C1C(=O)c2ccccc2C(O)=C1CCCc1ccc(C2CCCCC2)cc1,41.4%,41.8%,54.9%,39.9%,45.4%,39.2%,20.6%,47.9%,47.4%
COc1ccc(OC)c(-c2c(C#N)c(-c3ccco3)nc3c2c(-c2ccccc2)nn3-c2ccccc2)c1,96.9%,105%,84.5%,93.3%,103%,83.7%,97%,76.6%,106%
CCOc1ccc(NC(=O)c2ccccc2-c2ccccc2C(=O)O)cc1,106%,107%,91.3%,98.8%,112%,101%,106%,99.2%,109%
Cc1ccc(NC2CC(=O)N(c3c(C)cc(C)cc3C)C2=O)c(C)c1 (configuration not stated),105%,106%,105%,92.6%,95.8%,95.3%,99.9%,94.3%,109%
COc1cc(-c2cc(-c3nc4ccc(F)cc4[nH]3)[nH]n2)cc(OC)c1OC,24.1%,69.3%,15.2%,70.8%,46.2%,-18.1% (active),-50.2% (active),-25.4% (active),7.54% (active)
C=C(C)[C@@H]1CC[C@]2(CN)CC[C@]3(C)[C@H](CC[C@@H]4[C@@]5(C)CCC(=O)NC(C)(C)[C@@H]5CC[C@]43C)[C@@H]12,38.7%,11.5%,85.5%,78.4%,53.4%,37.4%,61.6%,82.5%,89.2%
COc1ccc2c(c1)C(Br)=C(CCO)C2c1ccccc1 (configuration not stated),87.6%,41.8%,57%,57.7%,55.8%,54.5%,96.5%,60%,69.5%
CC(=O)N1N=C(c2ccc(C)cc2)CC1c1ccc(Oc2ccc(Br)cc2)cc1 (configuration not stated),80.4%,79%,73.7%,84.9%,75.3%,87%,91.7%,64.4%,105%
